This passage reports Potency and outcome results from PubChem BioAssay (NCATS).

Records with an inconclusive call do not appear. Active and inactive are the calls of the source. Calls come from the whole dose curve; as a rule, active = well fitted curve in the direction sought with a large enough effect; inconclusive = small, poorly fitted or top-dose-only effect, or another doubt; inactive = no such curve, though single readings can be large; an effect the other way counts as inactive or inconclusive.

Experiment [1] can be described thus: OV-KATE Cancer Cell Toxicity qHTS against the NCATS CANVASS Library (AID 1347345). A digest of the protocol: (§1)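 Per well, 1000 cells; exposure 72 h with compound at 11 final concentrations; readout CellTiter-Glo luminescence.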
Background: qHTS replaces the single test concentration by a dilution series.

Experiment [2] is described as follows: SW1088 Cancer Cell Toxicity qHTS against the NCATS CANVASS Library (AID 1347350). Note: series mostly up to about 38 µM; nearly all actives have a fitted effect of over 75% in size. Put shortly:
as §1

A short description of experiment [3]: UWB1.289-WTBRCA1 Cancer Cell Toxicity qHTS against the NCATS CANVASS Library (AID 1347354). A digest of the protocol: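 Toxicity was measured as CellTiter-Glo luminescence after 72 h exposure to an 11-point compound series. Compound was added to 1000 cells/well 4 h after seeding.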
Experiment [4] is described as follows: HPAF-II 12hr Apoptosis Induction qHTS against the NCATS CANVASS Library (AID 1347358). Put shortly:
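Caspase-3/7 activation by DEVD-substrate luminescence (Caspase-Glo 3/7, 15 min, room temperature) after a 12-hour compound exposure in 11 concentrations, of HPAF-II pancreatic cells seeded at 500/well in DMEM with 10% FBS.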

Experiment [5] in a line: HEK293 12hr Apoptosis Induction qHTS against the NCATS CANVASS Library (AID 1347361). Put shortly: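 Luminescent caspase-3/7 signal, proportional to enzyme activity, was recorded from HEK293 cultures in DMEM + 10% FBS treated for 12 hours with titrated natural products (11 points). Doxorubicin (0.1nM - 4uM) served as control.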
Experiment [6] can be described thus: KB-8-5-11 Cancer Cell Toxicity qHTS against the NCATS CANVASS Library (AID 1347364). Note: nearly all actives have a fitted effect of over 75% in size. Note: potency is the fitted concentration of half-maximal effect. Put shortly: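 Viability read as CellTiter-Glo luminescence after 72 h at 37 °C, 5% CO2. 11-point compound series on 500 KB-8-5-11 cells/well in DMEM/10% FBS. Follow-up plating included 1 uM tariquidar in the medium.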
Experiment [7] is described as follows: G06 Cancer Cell Toxicity qHTS against the NCATS CANVASS Library (AID 1347368). Note: nearly all actives have a fitted effect of over 60% in size. Note: potency is the fitted concentration of half-maximal effect. Put shortly: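 Viability measured by CellTiterGlo ATP luminescence after 72 hr at 37C, 5% CO2. Canine G06 glioma cells plated at 500/well. Compounds tested as 11-point qHTS titrations.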
Experiment [8] is described as follows: qHTS for ATAD5 Antagonist screened against the NCATS CANVASS Library (AID 1347370). Note: nearly all actives have a fitted effect of over 65% in size. Note: potency is the fitted concentration of half-maximal effect. A digest of the protocol: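 Compounds (11-point) co-dosed with 10 µM 5-FUrd for 16 h at 37 °C onto HEK293T-ATAD5 luciferase reporter cells. Viability measured by CellTiter-Fluor fluorescence, then ATAD5 reporter signal by luminescence.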
Experiment [9] is described as follows: J3T Cancer Cell Toxicity qHTS against the NCATS CANVASS Library (AID 1347371). Note: potency is the fitted concentration of half-maximal effect. Put shortly:
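Cytotoxicity read as CellTiterGlo ATP luminescence after 72 h incubation (37C, 5% CO2) of J3T canine glioma cells (500/well) with an 11-point compound series.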

The nature of experiment [10]: qHTS for Inflammasome Signaling Inhibitors: IL-1-beta AlphaLISA screen against the NCATS CANVASS Library (AID 1347379).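 For Potency: secreted IL-1B measured as AlphaLISA emission at 615 nm; potency is the fitted concentration of half-maximal effect.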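 Note: human THP-1 cells primed with LPS then triggered with ATP.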 Put shortly: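 Secreted IL-1B from human THP-1 cells quantified by AlphaLISA 16 hr after compound addition (final up to 57.5 uM). A 1 hr compound pretreatment preceded inflammasome activation with 250 ng/mL LPS plus 1.25 mM ATP (final).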
Experiment [11] in a line: qHTS for Activators of p53 Stress Response Pathway screened against the NCATS CANVASS Library (AID 1347388). Note: potency is the fitted concentration of half-maximal effect. A digest of the protocol:
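Beta-lactamase reporter driven by p53 response elements in HCT-116 cells, read as the 460 nm/530 nm emission ratio after CCF4 loading, following 16 h of exposure to an 11-point series. Cell viability was measured in the same wells by CellTiter-Glo luminescence.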

Experiment [12] can be described thus: qHTS assay for small molecule disruptors of mitochondrial membrane potential screened against the NCATS CANVASS Library (AID 1347389). Note: series mostly up to about 46 µM; nearly all actives have a fitted effect of over 60% in size. A digest of the protocol: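 Mitochondrial membrane potential in HepG2: 1 h compound treatment (11-point concentration series), 30 min m-MPI dye at 37C, then dual fluorescence of J-aggregates (ex 540/em 590) and monomers (ex 490/em 535); lower red/green ratio indicates depolarization.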

Experiment [13] in a line: Secretion counterscreen for inhibitors of the SERCaMP assay screened against the NCATS CANVASS Library (AID 1347390).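 Note: light from luciferase secreted into medium read as a measure of general secretion.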 Note: potency is the fitted concentration of half-maximal effect. A digest of the protocol: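 Natural products are titrated in an 11-point series up to 77 uM onto SH-SY5Y-GLuc STOP cells for 20 h. Secreted reporter activity is measured as coelenterazine-driven luminescence, with Brefeldin A on each plate.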
In general terms: A counterscreen serves to expose hits that act by an unwanted route or on another target.

Experiment [14] in a line: qHTS for activators of dead-cell proteases activity screened against the NCATS CANVASS Library (AID 1347392).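 Note: luminescence from protease leaking out of membrane-damaged cells cleaving impermeant substrate; rising signal means more cytotoxicity.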 Put shortly:
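Luminescent dead-cell protease readout (AAF-aminoluciferin, 15 min, room temperature) after 5 h compound treatment of HepG2 cells (2000/well, pre-attached 18 h). Eleven concentrations.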

The nature of experiment [15]: qHTS for inhibitors of ER calcium dysfunction: SERCaMP assay screened against the NCATS CANVASS Library (AID 1347393).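 Note: series mostly up to about 77 µM; lower secreted reporter signal means inhibitor of ER calcium depletion; nearly all actives have a fitted effect of over 40% in size.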 A digest of the protocol: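 Thapsigargin-induced ER calcium depletion drives GLuc-SERCaMP secretion from SH-SY5Y cells; compounds given 16 h beforehand were scored by lowered coelenterazine luminescence after 4 h challenge.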
The nature of experiment [16]: qHTS for inhibitors of Wild type Zika virus screened against the NCATS CANVASS Library (AID 1347396).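 Note: ATP luminescence of surviving cells so rescue from viral cell killing; series mostly up to about 46 µM.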 Put shortly:
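Protection against wild-type Zika cytopathic effect is measured in African green monkey Vero 766 cells exposed to an 11-point compound series. Surviving cells are quantified by CellTiter Glo luminescence after 72 h.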

Experiment [17] is described as follows: Redox Reaction Profiling qHTS: Assay Interference Panel against the NCATS CANVASS Library (AID 1347401). A digest of the protocol:
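Redox-cycling liability assessed as DTT-driven conversion of resazurin (5 uM, with 200 uM DTT, HEPES pH 7.3) to fluorescent resorufin. Fluorescence at 525/598 nm measured initially and after 15 min dark incubation.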

The test system of experiment [18] is NAD(P)H diaphorase (Clostridium kluyveri). The experiment in a line: Diaphorse counterscreen qHTS: Assay Interference Panel against the NCATS CANVASS Library (AID 1347362). A digest of the protocol:
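Counterscreen for coupling-enzyme interference: resorufin fluorescence from resazurin/NADH turnover, read after 5 min at room temperature. Compounds were tested over an 11-point series after 15 min dark preincubation with diaphorase in PBS-Tween.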

Experiment [19] can be described thus: qHTS for activators of Nrf2/ARE signaling pathway screened against the NCATS CANVASS Library (AID 1347391). Note: nearly all actives have a fitted effect of over 60% in size. Note: potency is the fitted concentration of half-maximal effect. A digest of the protocol:
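Eleven-point qHTS, 16 h treatment of HepG2 cells carrying an ARE-driven beta-lactamase reporter; CCF4 ratio read (405 nm excitation, 460 and 530 nm emission), with CellTiter-Glo ATP luminescence for viability.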

A short description of experiment [20]: KB-3-1 Cancer Cell Toxicity qHTS against the NCATS CANVASS Library (AID 1347366). Note: nearly all actives have a fitted effect of over 75% in size. Note: potency is the fitted concentration of half-maximal effect. A digest of the protocol:
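Cytotoxicity toward KB-3-1 cells (500/well, DMEM + 10% FBS) was scored by CellTiter-Glo luminescence following 72 hr exposure at 37C, with bortezomib titrated as control.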

For the compound `COc1ccc([C@@H]2c3cc4c(cc3C(=O)[C@H](C)C2C)OCO4)cc1OC` (some centres not stated), the Potency result in experiment [1], in experiment [2], in experiment [3], in experiment [4], in experiment [7] and in experiment [9] was “inactive” each time. Besides, the Potency result in experiment [10], in [12], in experiment [13], in [14], in [15] and in [17] was “inactive” throughout. Besides, the compound was classed as inactive in experiment [5] and in experiment [16]. Also, the Potency is 16.6 µM (active) in experiment [6], 16.6 µM (active) in experiment [8] and 11.7 µM (active) in experiment [11].

Take `COc1ccc([C@@H]2c3cc4c(cc3C[C@H](C)C2C)OCO4)cc1OC` (some centres not stated): the Potency entry in experiment [1], in experiment [3], in [4], in experiment [18], in [9] and in experiment [10] was “inactive” in each case. In addition, the Potency result in experiment [19], in experiment [14], in experiment [15] and in experiment [17] was “inactive” in each case. Also, the compound was called inactive in experiment [5] and in experiment [16]. The Potency in experiment [6] is 3.72 µM (active); in [11], 7.41 µM (active).

In the case of `COC(=O)[C@@]1(C)CCC[C@]2(C)c3cc(OC)ccc3CC[C@@H]12`, the Potency result in [1], in [3], in experiment [4], in [18], in [6] and in experiment [20] was “inactive” each time. Further, the Potency entry in experiment [7], in [8], in experiment [9], in [10], in experiment [11] and in experiment [13] was “inactive” throughout. Besides, the Potency result in [19], in experiment [15] and in [17] was “inactive” each time. Further, the result in experiment [5] and in experiment [16] was inactive.

For the compound `C[C@H](c1cnc(N)[nH]1)c1ccc(O)c2[nH]cc(-c3cnc(-c4c[nH]c5ccccc45)c(=O)[nH]3)c12`, the Potency result in [1], in [2], in experiment [3], in [4], in experiment [6] and in experiment [20] was “inactive” each time. For the same compound, the Potency entry in experiment [8], in experiment [9], in experiment [13], in experiment [19] and in experiment [14] was “inactive” in each case. Moreover, the result in [16] was inactive.

Take `C/C(=C\[C@H](C)C(=O)C[C@H](O)CC1CC(=O)NC(=O)C1)[C@@H]1OC(=O)CCCC/C=C/[C@@H](O)C[C@@H]1C`: the Potency result in experiment [2], in [4], in experiment [18], in experiment [6], in experiment [12] and in experiment [15] was “inactive” in each case. Also, the Potency entry in experiment [17] was “inactive”. Further, the result in experiment [5] and in experiment [16] was inactive. In addition, the Potency is 9.35 µM (active) in [20]; 2.96 µM (active) in [7]; 7.41 µM (active) in experiment [8]; 34.3 µM (active) in experiment [10]; 9.65 µM (active) in [13]; 7.41 µM (active) in experiment [19].

Take `C/C=C/c1cc2c(c(=O)o1)C(=O)[C@@H](O)[C@H](C)O2`: the Potency entry in experiment [4], in experiment [18], in [20], in experiment [12], in experiment [14] and in experiment [17] was “inactive” throughout. The Potency in experiment [7] was 5.26 µM (active); in [9], 26.4 µM (active); in experiment [10], 21.7 µM (active); in [11], 37.1 µM (active); in experiment [13] it was 34.3 µM (active); in experiment [19], 4.67 µM (active). In addition, the result in [16] was inactive.

`CC1=C[C@H]2[C@H]3C(=O)C(c4ccc(O)cc4)=C[C@@]3(c3ccc(O)cc3)[C@@H]1C(=O)[C@]2(C)O`: the Potency entry in [1], in [2], in experiment [18], in experiment [8], in [10] and in experiment [12] was “inactive” each time. Further, the Potency entry in experiment [14], in [15] and in [17] was “inactive” in each case. Moreover, the call in [5] was inactive. Besides, the Potency in experiment [6] is 3.72 µM (active); in experiment [20] it was 0.332 µM (active); in [7], 0.235 µM (active); in experiment [11], 0.331 µM (active).
